system: BRSK2; details: Compound Concentration (nM):1000
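Further: KINOMEscan scanMAX binding as percent activity remaining versus control; lower means stronger binding.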

SMILES | Percent Control [%]
O=C(Nc1n[nH]c2nc(-c3ccc(O)cc3)c(Br)cc12)C1CC1 [SB-725317] | 47
COc1cccc(-c2c[nH]c3c(N/N=C/c4ccncc4)ncnc23)c1 [GW814408X] | 92
Cl.O=C(O[C@H]1CN[C@H](C#Cc2cc3ncnc(Nc4ccc5c(cnn5Cc5ccccc5)c4)c3s2)C1)N1CCOCC1 [GSK200398A] | 100
CCS(=O)(=O)c1ccc(OC)c(Nc2ncc(-c3cccc(OC)c3)o2)c1 [GW580509X] | 96
COc1ccc2cc(-c3c(-c4ccncc4)nc(-c4ccc(S(C)(=O)=O)cc4C)n3C)ccc2c1 [SB-633825] | 73
COc1ccc(COc2ccc(Cc3cnc(N)nc3N)cc2OC)cc1 [GW632580X] | 55
C[C@@H](Oc1cc(-n2cnc3ccc(OC4CCN(C)CC4)cc32)sc1C(N)=O)c1ccccc1Cl [GSK579289A] | 56
CCS(=O)(=O)c1ccc(OC)c(Nc2ncc(-c3cccc(F)c3)o2)c1 [GW621970X] | 89
COc1cc(N2CCN(C(C)C)CC2)ccc1Nc1nc(Nc2ccc(F)cc2C(=O)NC[C@@H](O)CO)c2cc[nH]c2n1 [GSK1392956A] | 100
COc1cc2ncn(-c3cc(O[C@H](C)c4ccccc4Cl)c(C(N)=O)s3)c2cc1OC [GSK237701A] | 47
Cl.O=C(Nc1ccc(Oc2ccc3[nH]c(NC(=O)c4ccccc4)nc3c2)cc1)Nc1cc(C(F)(F)F)ccc1F [GW709042A] | 73
COc1cc(C)c(N(C)C(=O)CN(C)C)cc1Nc1nc(Nc2cccc(F)c2C(N)=O)c2cc[nH]c2n1 [GSK2219385] | 93
CCc1ccc(Oc2nccc(-c3c(-c4ccc(F)cc4)ncn3C3CCNCC3)n2)cc1 [SB-242719] | 100
CC1=C(C(=O)Nc2ccc3[nH]ncc3c2)C(c2ccc3ccccc3c2)CC(=O)N1 (stereo not drawn) [GSK270822A] | 73
Nc1ncnc2occ(-c3ccc(NC(=O)Nc4cc(C(F)(F)F)ccc4F)cc3)c12 [GW770249X] | 88
O=C1Nc2ccc(C(=O)c3ccco3)cc2C1=Cc1cc(Cl)c(O)c(Cl)c1 [GW406108X] | 100
COc1ccc2[nH]c3c4[nH]c5ccc(OC)cc5c4c4c(c3c2c1)C(=O)NC4=O [GW296115X] | 6.2

SMILES | Percent Control [%]
CN(C)CCNC(=O)Nc1ccc(N(C)c2ccnc(Nc3ccc(CS(C)(=O)=O)cc3)n2)cc1.Cl [GW830900A] | 96
Cl.c1ccc(Cc2nc3ccc(Nc4ncnc5ccccc45)cc3[nH]2)cc1 [GR269666A] | 91
COc1ccc2c(-c3ccnc(Nc4cccc(OC(F)(F)F)c4)n3)cnn2n1 [GW810372X] | 77
COc1cccc(-n2ncc3c(N/N=C/c4ccncc4)ncnc32)c1 [GW784752X] | 61
COc1cc(/C=N/Nc2ncnc3[nH]ncc23)ccc1O [GW578748X] | 61
NS(=O)(=O)c1ccc(N/N=C2\C(=O)Nc3ccc(C(=O)NCCc4c[nH]cn4)cc32)cc1 [GW300660X] | 89
NS(=O)(=O)c1ccc(N/N=C2\C(=O)Nc3ccc(-c4cnco4)cc32)cc1 [GW276655] | 66
NS(=O)(=O)c1ccc(Nc2ncc(-c3ccccc3)o2)cc1 [GW572399X] | 100
C/C(Nc1ccc(S(N)(=O)=O)cc1)=C1/C(=O)Nc2ccccc21 [GW335962X] | 81
Cl.O=S1CCN(Cc2ccc(-c3ccc4ncnc(Nc5ccc(OCc6ccccc6)c(F)c5)c4c3)o2)CC1 [GW576924A] | 85
CN(C)c1cc2c(Nc3ccc4c(cnn4Cc4ccccc4)c3)ncnc2cn1 [GW282974X] | 88
CCn1c(-c2nonc2N)nc2c(C#CC(C)(C)O)nc(OCCNC)cc21.Cl [GSK949675] | 91
CC(C)COC(=O)c1ccc2c(c1)/C(=C/Nc1ccc(S(N)(=O)=O)cc1)C(=O)N2 [GW416981X] | 88
CC1=C(C(=O)Nc2ccc3[nH]ncc3c2)C(c2ccc(Cl)c(Cl)c2)CC(=O)N1 (stereo not drawn) [GSK299115A] | 98
NS(=O)(=O)c1ccc(N/N=C2\C(=O)Nc3ccc(Cl)cc32)cc1 [GW280670X] | 86
COc1cc(C=NNc2ncnc3c2cnn3-c2ccccc2)ccc1O [GW513184X] | 73
